Measured values reported in PubChem BioAssay (NCI).
The panel holds about 83,000 compounds, 20% with a hit somewhere; the sample as a whole holds those more often.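 Activity criterion: percent growth below 10, measured after cells in 96-well plates were exposed to a single compound concentration for 48 hours.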 The source made the active and inactive calls.

Assays:
Assay in all cases: NCI-60 one-dose screen, 48 h (100 = growth as untreated, 0 = no growth, -100 = all killed)
Conditions in all cases: 10 µM unless noted
NCI-H23 lung = system: NCI-H23 lung
NCI-H226 lung = system: NCI-H226 lung
NCI-H322M lung = system: NCI-H322M lung
HOP-62 NSCLC = system: HOP-62 NSCLC
NCI-H460 lung = system: NCI-H460 lung
HOP-92 NSCLC = system: HOP-92 NSCLC
NCI-H522 lung = system: NCI-H522 lung
A549/ATCC NSCLC = system: A549/ATCC NSCLC
786-0 renal = system: 786-0 renal
COLO 205 colon = system: COLO 205 colon

Measured: growth

C#CCOc1cccc(-c2ncnc3cc(NC(=O)CCl)ccc23)c1
active: NCI-H226 lung -11% | HOP-62 NSCLC -46.2% | NCI-H460 lung -18.7% | HOP-92 NSCLC -67.1% | NCI-H522 lung -77.1% | 786-0 renal -85.4% | COLO 205 colon -82.4%
inactive: NCI-H23 lung 10.3% | NCI-H322M lung 71.8% | A549/ATCC NSCLC 16.7%

COC(=O)c1cc(-c2ccc(OC)c(OC)c2)[nH]c1N/N=C/c1c(Cl)cccc1Cl
inactive: NCI-H23 lung 40.7% | NCI-H226 lung 62.4% | NCI-H322M lung 55.1% | NCI-H460 lung 14.6% | HOP-92 NSCLC 52.7% | NCI-H522 lung 13.7% | A549/ATCC NSCLC 43% | COLO 205 colon 28%
active: HOP-62 NSCLC -7.06% | 786-0 renal 8.47%

COC(=O)c1cc(-c2cc(OC)c(OC)c(OC)c2)[nH]c1N/N=C/c1c(Cl)cccc1Cl
inactive: NCI-H226 lung 72.5% | NCI-H322M lung 45.3% | A549/ATCC NSCLC 28.1% | COLO 205 colon 56.1%
active: NCI-H23 lung -15.6% | HOP-62 NSCLC -43.9% | NCI-H460 lung 2.31% | HOP-92 NSCLC -34.8% | NCI-H522 lung -45.3% | 786-0 renal -44.4%

c1ccc(Cn2cc3c(c2)-c2nc(Nc4ccccc4)ncc2CC3)cc1
inactive: NCI-H23 lung 71.7% [100 µM] | NCI-H226 lung 87.1% [100 µM] | NCI-H322M lung 78.2% [100 µM] | HOP-62 NSCLC 85.8% [100 µM] | NCI-H460 lung 82.7% [100 µM] | HOP-92 NSCLC 50.4% [100 µM] | NCI-H522 lung 80% [100 µM] | A549/ATCC NSCLC 81.9% [100 µM] | 786-0 renal 97.3% [100 µM] | COLO 205 colon 106% [100 µM]

CN(C)c1ccc(/C=C/C2=[N+](C)c3ccccc3C2(C)C)cc1
inactive: NCI-H226 lung 29.4% | NCI-H322M lung 28.7% | HOP-62 NSCLC 28.7% | NCI-H460 lung 20% | NCI-H522 lung 18.5% | A549/ATCC NSCLC 15.3% | 786-0 renal 25%
active: NCI-H23 lung 5.41% | HOP-92 NSCLC -19.9% | COLO 205 colon -76.2%

CCCc1cc(CCC)n2nc(N)nc2n1
inactive: NCI-H23 lung 103% | NCI-H226 lung 94.8% | NCI-H322M lung 97.9% | HOP-62 NSCLC 97.5% | NCI-H460 lung 110% | HOP-92 NSCLC 106% | NCI-H522 lung 109% | A549/ATCC NSCLC 112% | 786-0 renal 97.1% | COLO 205 colon 103%

CC(C)c1nc(N(C)S(C)(=O)=O)nc(-c2ccc(F)cc2)c1/C=C/C(=O)C[C@@H](O)CC(=O)O
inactive: NCI-H23 lung 99.8% | NCI-H226 lung 113% | NCI-H322M lung 90% | HOP-62 NSCLC 95.8% | NCI-H460 lung 108% | HOP-92 NSCLC 84.2% | NCI-H522 lung 71.4% | A549/ATCC NSCLC 89.5% | 786-0 renal 106% | COLO 205 colon 112%

CCOc1ccc(-c2cc(C3(S(=O)(=O)c4ccc(C)cc4)CC=CC3)on2)cc1
inactive: NCI-H23 lung 73.2% | NCI-H226 lung 47.7% | NCI-H322M lung 96.4% | HOP-62 NSCLC 85.9% | NCI-H460 lung 91.1% | HOP-92 NSCLC 86.1% | NCI-H522 lung 70.6% | A549/ATCC NSCLC 92.8% | 786-0 renal 102% | COLO 205 colon 95.5%

O=C1CCC(C(=O)N/N=C/c2ccc([N+](=O)[O-])cc2)N1 (stereo not given)
inactive: NCI-H23 lung 98.6% | NCI-H226 lung 106% | NCI-H322M lung 102% | HOP-62 NSCLC 110% | NCI-H460 lung 101% | HOP-92 NSCLC 89.1% | NCI-H522 lung 96.1% | A549/ATCC NSCLC 102% | 786-0 renal 95.5% | COLO 205 colon 108%

CCCCCCCCCCCCCCCCCCOc1ccccc1CC(=O)OCC[N+]1(C)CCCCC1
active: HOP-92 NSCLC -9.25%
inactive: NCI-H23 lung 29.8% | NCI-H226 lung 28.1% | NCI-H322M lung 84.6% | HOP-62 NSCLC 70% | NCI-H460 lung 62.2% | NCI-H522 lung 33.3% | A549/ATCC NSCLC 42.2% | 786-0 renal 31.2% | COLO 205 colon 55.6%

CC(=O)/C(Br)=C/c1ccc(Br)o1
active: 786-0 renal 5.9%
inactive: NCI-H23 lung 68.4% | NCI-H226 lung 85.4% | NCI-H322M lung 102% | HOP-62 NSCLC 137% | NCI-H460 lung 105% | HOP-92 NSCLC 33.8% | NCI-H522 lung 55.7% | A549/ATCC NSCLC 102% | COLO 205 colon 73.8%

O=C(Cn1cc(CSc2nc3ccccc3o2)nn1)Nc1ccc([N+](=O)[O-])cc1
inactive: NCI-H23 lung 97.8% | NCI-H226 lung 99.4% | NCI-H322M lung 102% | HOP-62 NSCLC 83.7% | NCI-H460 lung 98.5% | HOP-92 NSCLC 95.2% | NCI-H522 lung 78.5% | A549/ATCC NSCLC 101% | 786-0 renal 99.1% | COLO 205 colon 110%

CCCCC/C=C/CCC(=O)N[C@H]1[C@H](Oc2c3cc4cc2Oc2ccc(cc2Cl)[C@@H](O[C@@H]2O[C@H](CO)[C@@H](O)[C@H](O)[C@H]2NC(C)=O)[C@@H]2NC(=O)[C@H](NC(=O)[C@@H]4NC(=O)[C@H]4NC(=O)[C@@H](Cc5ccc(c(Cl)c5)O3)NC(=O)[C@@H](N)c3ccc(O)c(c3)Oc3cc(O)cc4c3)c3ccc(O)c(c3)-c3c(O[C@H]4O[C@H](CO)[C@@H](O)[C@H](O)[C@@H]4O)cc(O)cc3[C@H](C(=O)O)NC2=O)O[C@H](CO)[C@H](O)[C@@H]1O
inactive: NCI-H23 lung 93.4% | NCI-H226 lung 105% | NCI-H322M lung 108% | HOP-62 NSCLC 113% | NCI-H460 lung 107% | HOP-92 NSCLC 96.4% | NCI-H522 lung 103% | A549/ATCC NSCLC 99.8% | 786-0 renal 101% | COLO 205 colon 103%

Cc1cc(C(=O)Nc2cc(Nc3ncccc3-c3ncnc4nc[nH]c34)ccc2F)cc(C(C)(C)C#N)c1
active: HOP-92 NSCLC -13.4%
inactive: NCI-H23 lung 19.1% | NCI-H226 lung 39.9% | NCI-H322M lung 56.6% | HOP-62 NSCLC 48.5% | NCI-H460 lung 33.4% | NCI-H522 lung 53.7% | A549/ATCC NSCLC 48.7% | 786-0 renal 63.5% | COLO 205 colon 13.3%

C=C1/C(=C\C=C2/CCC[C@]3(C)[C@@H]([C@H](C)CCCC(C)(C)O)CC[C@@H]23)C[C@@H](OC(=O)CBr)C[C@@H]1O
active: HOP-92 NSCLC -67.5% | NCI-H522 lung -68.8% | 786-0 renal 6.95%
inactive: NCI-H23 lung 37.7% | NCI-H226 lung 45.2% | NCI-H322M lung 94% | HOP-62 NSCLC 83.8% | NCI-H460 lung 92.1% | A549/ATCC NSCLC 66% | COLO 205 colon 19.4%

O=C1/C(=C/c2ccc(Br)cc2)COc2ccc(O)cc21
inactive: NCI-H23 lung 101% | NCI-H226 lung 95.5% | NCI-H322M lung 95.6% | HOP-62 NSCLC 99% | NCI-H460 lung 102% | HOP-92 NSCLC 99.9% | NCI-H522 lung 15.8% | A549/ATCC NSCLC 91.1% | 786-0 renal 76.4% | COLO 205 colon 86.8%

CC1=C(C(=O)OCc2ccccc2)C(c2ccc3c(c2)OCO3)n2c(nc3ccccc32)N1 (stereo not given)
active: NCI-H460 lung 6.62%
inactive: NCI-H23 lung 49.3% | NCI-H226 lung 58.2% | NCI-H322M lung 47% | HOP-62 NSCLC 44.2% | HOP-92 NSCLC 78.5% | NCI-H522 lung 26.3% | A549/ATCC NSCLC 47.1% | 786-0 renal 43.1% | COLO 205 colon 37.2%

O=C(Nc1ccc2[nH]ncc2c1)c1csc(Nc2ccccc2)n1
inactive: NCI-H23 lung 47.3% | NCI-H226 lung 67.2% | NCI-H322M lung 46.5% | HOP-62 NSCLC 50.7% | NCI-H460 lung 11.9% | HOP-92 NSCLC 77.9% | NCI-H522 lung 17.5% | A549/ATCC NSCLC 40.7% | 786-0 renal 38.9% | COLO 205 colon 33.2%

N#C/C(=C/C=C/c1ccccc1)S(=O)c1ccccc1 (stereo not given)
inactive: NCI-H226 lung 12% | NCI-H322M lung 10.4%
active: NCI-H23 lung -36.6% | HOP-62 NSCLC -25.6% | NCI-H460 lung -30% | HOP-92 NSCLC -58.5% | NCI-H522 lung -68.3% | A549/ATCC NSCLC 2.3% | 786-0 renal -89.7% | COLO 205 colon -56.4%

O=C(CSc1nnc(-c2cc(-c3ccc(Cl)cc3)nc3ccccc23)n1-c1ccccc1)Nc1ccc(Cl)cc1
inactive: NCI-H23 lung 99.7% | NCI-H226 lung 95% | NCI-H322M lung 102% | HOP-62 NSCLC 114% | NCI-H460 lung 100% | HOP-92 NSCLC 111% | NCI-H522 lung 93.4% | A549/ATCC NSCLC 96.2% | 786-0 renal 96.8% | COLO 205 colon 115%

O=c1n(C2OC(CO)C(O)C2O)ccc2nccn12 (stereo not given)
inactive: NCI-H23 lung 113% | NCI-H226 lung 110% | NCI-H322M lung 114% | HOP-62 NSCLC 127% | NCI-H460 lung 99.9% | HOP-92 NSCLC 105% | NCI-H522 lung 116% | A549/ATCC NSCLC 96% | 786-0 renal 103% | COLO 205 colon 126%

CSc1nn2c(-c3cc4cc(Br)ccc4oc3=O)ccnc2c1C#N
inactive: NCI-H23 lung 95.3% | NCI-H226 lung 99.3% | NCI-H322M lung 102% | HOP-62 NSCLC 97.9% | NCI-H460 lung 104% | HOP-92 NSCLC 105% | NCI-H522 lung 92.8% | A549/ATCC NSCLC 107% | 786-0 renal 101% | COLO 205 colon 119%

CC(C)(C)CC(C)(C)Nc1c(-c2c(O)c3ccccc3oc2=O)nc2sccn12
inactive: NCI-H23 lung 97.9% | NCI-H226 lung 88.9% | NCI-H322M lung 86.7% | HOP-62 NSCLC 85% | NCI-H460 lung 111% | HOP-92 NSCLC 107% | NCI-H522 lung 83% | A549/ATCC NSCLC 90.8% | 786-0 renal 109% | COLO 205 colon 102%

O=C1C2C(c3cccs3)C=C(c3ccc(Cl)cc3)N2C(=S)N1c1ccccc1 (stereo not given)
inactive: NCI-H23 lung 94.2% | NCI-H226 lung 86.8% | NCI-H322M lung 102% | HOP-62 NSCLC 101% | NCI-H460 lung 108% | HOP-92 NSCLC 97.2% | NCI-H522 lung 98.6% | A549/ATCC NSCLC 101% | 786-0 renal 102% | COLO 205 colon 119%

C=CCn1c(SCC(=O)Nc2ccc(C(=O)/C=C/c3cc(OC)c(OC)c(OC)c3)cc2)nnc1-c1cc(-c2ccc(S(N)(=O)=O)cc2)nc2ccccc12
inactive: NCI-H23 lung 88.9% | NCI-H226 lung 90.7% | NCI-H322M lung 105% | HOP-62 NSCLC 111% | NCI-H460 lung 94.9% | HOP-92 NSCLC 96.9% | NCI-H522 lung 92.7% | A549/ATCC NSCLC 107% | 786-0 renal 101% | COLO 205 colon 109%

COc1cc(/C=N/NC(=O)c2ccc3nc(-c4ccc(Cl)cc4)[nH]c3c2)cc(OC)c1OC
inactive: NCI-H23 lung 53.7% | NCI-H226 lung 76% | NCI-H322M lung 87.5% | HOP-62 NSCLC 81.7% | NCI-H460 lung 82.8% | HOP-92 NSCLC 71.7% | NCI-H522 lung 78.3% | A549/ATCC NSCLC 85.8% | 786-0 renal 51.2% | COLO 205 colon 45.7%
